# From PubChem BioAssay AID2283312 (EPA ToxCast)
# Results filed as inconclusive are left out. Calls of active or inactive are those of the source. The calls were made as follows: active = hit-call score of the fitted dose curve at least 0.9, where 1 is the maximum; inconclusive = response in the unintended direction; inactive = score below 0.9.
# Molecular target: rat Vasoactive Intestinal Peptide Receptor (VIP), Non-selective Binding, Vipr1 (gene 24875) (UniProt P30083)
# Assay: NVS_GPCR_rVIP_NonSelective: NovaScreen (NVS) G Protein-Coupled Receptor Assay for rat Vasoactive Intestinal Peptide Receptor (VIP), Non-selective Binding
# Protocol: NVS_GPCR_rVIP_NonSelective is a biochemical, single-readout assay that uses extracted gene-proteins from Rat forebrain membranes in a tissue-based cell-free assay. Measurements were taken 1 hour after chemical dosing in a 96-well plate.NVS_GPCR_rVIP_NonSelective is one of one assay component(s) measured or calculated from the NVS_GPCR_rVIP_NonSelective assay. It is designed to make measurements of radioligand binding, a form of binding reporter, as detected with scintillation counting signals by Filter-based radiodetection technology.Data from the assay component NVS_GPCR_rVIP_NonSelective was analyzed into 1 assay endpoint. This assay endpoint, NVS_GPCR_rVIP_NonSelective, was analyzed in the positive analysis fitting direction relative to DMSO as the negative control and baseline of activity. Using a type of binding reporter, loss-of-signal activity can be used to understand changes in the binding as they relate to the gene Vipr1. Furthermore, this assay endpoint can be referred to as a primary readout, because the performed assay has only produced 1 assay endpoint. To generalize the intended target to other relatable targets, this assay endpoint is annotated to the gpcr intended target family, where the subfamily is secretin receptor.
# Binding assays used specific radioligands (tritiated, iodinated) with non-radioactive competitive displacement ligands in agonist or antagonist protocols (as indicated) and various reference compounds and inhibitors to titrate specific binding to receptors and transporters. Most enzyme assays (CYPs, kinases, phosphatases, proteases, HDACs) used recombinant protein and specific substrates (fluorescence mostly, some colorimetric and radioactive) and inhibitors, followed by a biochemical separation of substrate and product. All assays for the biochemical HTS were initially run in duplicate at a single concentration (10 uM for CYP450 assays and 25 uM for all others). Assay-chemical combinations meeting a pre-defined threshold (e.g., 30% inhibition and other criteria defined below) were then run in singleton concentration-response format with maximum concentration of 20 uM for CYPs and 50 uM for all others. Each assay was run with positive and negative controls, and concurrent controls on every plate. The follow-up (secondary) screen tested active chemical-pairs in concentration series, as well as a few additional assays not tested in the primary screen, some selected negative inactives, and several cases re-run in the concentration series for confirmatory purposes.
# rat Vasoactive Intestinal Peptide Receptor (VIP), Non-selective Binding, Vipr1 (gene 24875), sequence (P30083 whole entry, looked up): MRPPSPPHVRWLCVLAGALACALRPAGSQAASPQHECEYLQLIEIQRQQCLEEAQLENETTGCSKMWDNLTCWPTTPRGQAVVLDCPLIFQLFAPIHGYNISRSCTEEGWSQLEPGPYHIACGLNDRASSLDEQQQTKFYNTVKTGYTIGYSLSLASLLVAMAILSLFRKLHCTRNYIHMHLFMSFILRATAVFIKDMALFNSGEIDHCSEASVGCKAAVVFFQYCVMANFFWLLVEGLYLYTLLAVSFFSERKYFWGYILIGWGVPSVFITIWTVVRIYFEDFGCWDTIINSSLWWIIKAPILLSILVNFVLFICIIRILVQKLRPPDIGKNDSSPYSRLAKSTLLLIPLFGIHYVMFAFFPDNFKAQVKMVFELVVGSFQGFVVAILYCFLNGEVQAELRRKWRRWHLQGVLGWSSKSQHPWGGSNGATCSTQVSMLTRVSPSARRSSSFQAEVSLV
Structure (SMILES),outcome,AC50
c1ccc(Nc2ccccc2)cc1,inactive,–
CN(C)C(=O)C1(N2CCCCC2)CCN(CC[C@@]2(c3ccc(Cl)c(Cl)c3)CN(C(=O)c3ccccc3)CCO2)CC1,inactive,–
CC(C)(c1ccc(O)cc1)c1ccc(O)cc1,inactive,–
NCc1cccc(C2CCN(C(=O)c3ccc(C#Cc4ccccc4F)o3)CC2)c1,inactive,–
O=C(N[C@@H](c1ccccc1)[C@@H]1CCCCN1)c1cccc(C(F)(F)F)c1Cl,inactive,–
O=C(NO)C1(NS(=O)(=O)c2ccc(Oc3ccc(F)cc3)cc2)CCOCC1,inactive,–
CC(=O)NC1(c2cccc(F)c2)CCN(CC[C@@]2(c3ccc(Cl)c(Cl)c3)CN(c3ccccc3)C(=O)CO2)CC1,inactive,–
CCCCCCCCCC,inactive,–
COCC(C)OCC(C)OCC(C)O (stereo not given),inactive,–
CCOC(=O)O[C@H](C)OC(=O)c1ccc2c(c1)cc(C(=O)NC1CCN(C(C)C)CC1)n2Cc1cc(-c2ccc(Cl)s2)on1,–,23.6 µM (active)
